# Compound activity from PubChem BioAssay.
# Sampled rows, rich in hits. Any-hit rate of the full collection: about 3.9%.
# ATXN2 expr inh – inhibitors of ATXN2 expression; HEK-293 ATXN2-luciferase reporter, luminescence, 24 h; Potency, µM (series often up to 57 µM), hits mostly inhibitors; actives 0.72% (n = 360,000); AID 1745845; further: nearly all actives have a fitted effect of over 55% in size
#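 ATXN2-luciferase reporter cells (luciferase flanked by upstream and downstream ATXN2 gene portions) were treated 24 h at 37 °C with compounds at up to 57 uM. SteadyGlo luminescence gave expression; GF-AFC fluorescence gave viability.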
# S2 tox – cell viability loss in ATXN counter-screen; S2 cells (HEK-293 line with an ATXN2-luciferase reporter) viability, CellTiter-Fluor protease fluorescence, 24 h; Potency, µM (titrated, usually from 56.7 µM), usual class: cytotoxic; actives 0.49% (n = 400,000); further: nearly all actives have a fitted effect of over 40% in size
# HT1080NT lethal – kills 2HG-producing HT-1080-NT fibrosarcoma cells; HT-1080-NT fibrosarcoma viability, CellTiter-Glo ATP luminescence, 48 h; Potency, µM (highest dose often 46.1 µM), hits mostly cytotoxic; actives 1.6% (n = 360,000);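 further: NT is the 2HG producing partner of a matched IDH1 knockdown line; nearly all actives have a fitted effect of over 55% in size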
#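 Viability by CellTiter-Glo luminescence after 48 h compound exposure at 37C of HT-1080-NT cells (750/well, RPMI, 5% FBS). % activity scaled between DMSO wells and medium-only wells, then curve-fitted and categorized by curve class.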
# TGFb SMAD3 inh – blocks TGF-b signaling; HepG2 CAGA-GFP TGF-b/SMAD3 reporter, GFP fluorescence, 18 h; TGF-beta stimulated, 500 pg/mL final; Potency, µM (doses to about 46.1 µM), actives largely listed as inhibitors; actives 1.2% (n = 410,000); AID 588855; further: nearly all actives have a fitted effect of over 65% in size
#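 HEPG2 CAGA-GFP, 1000 cells/well; 2 h settle, 37 C; cpd via pin tool; TGF-b 500 pg/mL final; 18 h, 37 C; GFP imaging ex488/em500-530; %Activity normalised to -TGF-b and +DMSO controls; CRC fit, curve class.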
# HepG2 tox-1 – kills HepG2 cells in TGF-b inhibitor counter-screen; HepG2 CAGA-GFP viability, ATP luminescence, 18 h; actives 0.76% (n = 410,000); AID 588856; Potency, µM (doses to about 46.1 µM), hits mostly cytotoxic
#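 CellTiter-Glo luminescence gave cytotoxicity after 18 hours at 37 degrees C. The cells were HepG2 CAGA-GFP in 1% FBS DMEM, stimulated with 500 pg/mL TGF-beta after compound addition. %Activity was normalised to no-cell wells (complete cell-killing) and DMSO (no toxicity), and curves were fitted and classified.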
# HT1080 IDH1KD tx – toxicity to HT-1080 IDH1 knockdown cells (counter line); AID 686971; Potency, µM (series often up to 46.1 µM), most hits filed as cytotoxic; HT-1080 IDH1 knockdown viability, ATP luminescence, 48 h; actives 2% (n = 360,000)
#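 CellTiter-Glo luminescence after 48 h compound exposure at 37 degrees C of IDH1-knockdown HT-1080 cells in 5% FBS RPMI. %Activity scaled between DMSO wells and cell-free media wells, with curves fitted and assigned curve classes.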
# TGFb CAGA inh – TGF-b pathway inhibition, cherry-pick retest; shares compounds with TGFb SMAD3 inh; HepG2 CAGA-GFP TGF-b reporter, GFP fluorescence, 18 h; cells stimulated with TGF-beta, 500 pg/mL; Potency, µM (titrated, usually from 46.1 µM), most hits filed as inhibitors; actives 63% (n = 1,600); further: nearly all actives have a fitted effect of over 65% in size
# HepG2 tox-2 – HepG2 cytotoxicity, TGF-b inhibitor counterscreen | shares compounds with TGFb SMAD3 inh | HepG2 CAGA-GFP viability, ATP luminescence, 18 h; cells stimulated with TGF-beta, 500 pg/mL | Potency, µM (top dose mostly 46.1 µM), usual class: inhibitors | actives 27% (n = 1,600) | AID 720535; further: nearly all actives have a fitted effect of over 70% in size
# TGFb CCL64 inh – TGF-b inhibition, CCL64 orthogonal assay. CCL64 CAGA-GFP reporter, TGF-b stimulated, GFP fluorescence, 18 h. Potency, µM (highest dose often 46.1 µM), hits mostly inhibitors. shares compounds with TGFb SMAD3 inh. actives 41% (n = 1,600); further: nearly all actives have a fitted effect of over 65% in size
# COP TGFb inh – blocks TGF-b signaling in HepG2 COP reporter; shares compounds with TGFb SMAD3 inh; HepG2 COP-GFP TGF-b reporter, GFP fluorescence, 18 h; cells stimulated by added recombinant TGF-beta; Potency, µM (doses to about 46.1 µM), actives largely listed as inhibitors; actives 3% (n = 1,600); further: nearly all actives have a fitted effect of over 70% in size
# A number is an active result; i = inactive; ? = inconclusive; nt = no result shown. The call rests on the fitted dose curve; in most records, active means well fitted curve in the direction sought with a large enough effect; inconclusive means small, poorly fitted or top-dose-only effect, or another doubt; inactive means no such curve, though single readings can be large; an effect the other way counts as inactive or inconclusive.
SMILES,ATXN2 expr inh,S2 tox,HT1080NT lethal,TGFb SMAD3 inh,HepG2 tox-1,HT1080 IDH1KD tx,TGFb CAGA inh,HepG2 tox-2,TGFb CCL64 inh,COP TGFb inh
Cc1c(C)n(Cc2ccc(F)cc2)c2ccc(C(=O)Nc3ccc(Cl)cc3)cc12,nt,nt,nt,i,i,nt,nt,nt,nt,nt
COc1cccc(C2CC(=O)Nc3cc4c(cc32)OCCO4)c1OC(C)C (stereo unspecified),i,i,i,i,i,i,nt,nt,nt,nt
O=C(/C(=C/c1ccc(Cl)cc1)c1nc2ccccc2[nH]1)c1cccs1,?,3.5µM,16µM,5µM,i,16µM,3.3µM,2.6µM,4.1µM,i
CCC(C)Sc1ccc([C@@H]2[C@@H]3C(=O)N(CC)C(=O)[C@@H]3[C@]3(C(=O)OC)CCCCN23)cc1OC (stereo partly specified),i,i,i,?,i,i,?,i,i,i
COc1ccc(OC)c(NC(=O)NNC(=O)CCCOc2ccc(Cl)cc2C)c1,i,i,i,?,i,?,16µM,i,i,i
C=CCn1c(=O)n([C@@H]2O[C@H](CO)[C@@H](O)[C@H]2O)c2nc(N)[nH]c(=O)c21,i,i,nt,nt,nt,nt,nt,nt,nt,nt
CCN(Cc1ccncc1)Cc1ccc2c(c1)CN(C(=O)c1ccc(C#CC(C)(C)O)o1)CCO2,nt,i,nt,nt,nt,nt,nt,nt,nt,nt
O=C(Nc1ccc(Cl)c(-c2nc3ccccc3[nH]2)c1)c1ccc2c(c1)OCO2,i,i,i,i,i,i,nt,nt,nt,nt
CCCCCCN1C[C@@H](O)[C@H](n2cc(C3CC3)nn2)C[C@@H]1c1ccc(OC)cc1,i,i,i,i,i,i,nt,nt,nt,nt
CC(C)(C)c1ccc(C(=O)CC(=O)c2cc(Cl)ccc2O)cc1,i,i,?,5.6µM,i,?,?,?,9.2µM,i
Cn1c(-c2ccc(S(=O)(=O)N3CCCC3)cc2)csc1=Nc1ccc(Cl)c(Cl)c1,nt,nt,nt,?,i,nt,nt,nt,nt,nt
CNC(=S)N/N=C/c1cc(C)n(-c2ccc(Cl)c(Cl)c2)c1C,i,i,i,12.6µM,i,i,20.6µM,?,?,i
COc1ccc(CNC(=O)[C@@H]2CC=C[C@@H]3CCN(Cc4ccc(Cl)c(Cl)c4)C(=O)[C@@H]32)cc1,?,?,i,15.8µM,i,i,20.6µM,?,?,i
Cc1ccc(C)c2[nH]c(=O)c(CN(Cc3ccco3)C(=O)Nc3ccccc3)cc12,i,i,i,?,i,i,nt,nt,nt,nt
COc1cc(OC)cc(N2C(=O)N(Cc3ccc(C(C)(C)C)cc3)c3ccccc3S2(=O)=O)c1,i,i,nt,i,i,nt,nt,nt,nt,nt
Cc1cccc(NS(=O)(=O)c2ccc(-c3cnc(C4CC4)o3)cc2)c1C,nt,?,?,14µM,i,?,1.8µM,?,4.1µM,i
CC(C)(C)NC(=O)C[C@H]1C[C@H](C(=O)N2CCCCC2)[C@@]2(C)c3[nH]c4ccc(Cl)cc4c3CCN2C1=O,i,?,i,?,i,i,?,i,i,i
O=C(N/N=C/c1ccc[nH]1)c1ccc(COc2cccc3cccnc23)cc1,7.5µM,?,?,1.8µM,i,5.2µM,18µM,?,2.1µM,i
CCc1nc2ccccc2n1CCCCOc1ccc(Cl)cc1,?,?,nt,?,i,nt,nt,nt,nt,nt
O=C(NCc1ccco1)c1nc2c(nnn2Cc2ccccc2Cl)c(=O)[nH]1,15.8µM,?,17.8µM,2.82µM,i,?,5.8µM,?,8.2µM,i
CCCCNc1nc2c(S(=O)(=O)c3ccc(Br)cc3)nnn2c2ccsc12,nt,nt,nt,i,i,nt,nt,nt,nt,nt
O=C(N/N=C/c1ccccc1O)c1cccc2ccccc12,nt,i,?,8.91µM,i,9.2µM,?,?,?,i
NCc1csc(NC(=O)Nc2cccc(Cl)c2)n1,i,?,i,i,i,i,nt,nt,nt,nt
O=c1c2ccccc2nc(/C=C/c2ccc([N+](=O)[O-])o2)n1CCCO,4.5µM,nt,2.9µM,5.6µM,3.2µM,2.9µM,3.3µM,6.5µM,5.8µM,?
O=C(C(c1ccccc1)N1CCOCC1)N1CCOCC1 (stereo unspecified),i,i,i,i,i,i,nt,nt,nt,nt
SMILES,ATXN2 expr inh,S2 tox,HT1080NT lethal,TGFb SMAD3 inh,HepG2 tox-1,HT1080 IDH1KD tx,TGFb CAGA inh,HepG2 tox-2,TGFb CCL64 inh,COP TGFb inh
CN(CCOc1ccccc1)C(=O)C1CCN(C(=O)c2ccc(F)cc2)CC1,i,i,i,?,i,i,i,i,i,i
CC(C)(C)C1CCC(CC2=C(O)c3ccccc3C(=O)C2=O)CC1 (stereo unspecified),?,i,nt,nt,nt,nt,nt,nt,nt,nt
COc1cc(C)ccc1OCCSc1nc(-c2cccc(C)c2)nc2cc(=O)[nH]n12,i,i,nt,i,i,nt,nt,nt,nt,nt
CCN(CC)C(=O)c1sc2c(c1C)c(=O)n(-c1ccc(C)c(C)c1)c(=O)n2CC(=O)Nc1ccc(F)cc1,i,?,nt,i,i,nt,nt,nt,nt,nt
Cc1ccc(Cl)cc1N1CCN(C(=O)c2cc3c(=O)[nH]c4ccccc4c3n2C)CC1,i,?,?,?,i,i,?,?,i,i
OC[C@@H]1CN(Cc2ccc(-c3ccccc3)cc2)C[C@H](n2cnc3c(Nc4ccccc4)ncnc32)O1,?,i,?,10µM,i,10µM,8.2µM,?,?,i
